# Compound activity from PubChem BioAssay.
# SMN2 splice up: qHTS Assay for Enhancers of SMN2 Splice Variant Expression | HEK293 SMN2-luciferase splicing reporter, luminescence, 30-36 h | Potency, µM (series often up to 46.1 µM), for inactives: at the top dose activity change, positive = activation, actives largely listed as activators | 210,000 tested, 2.8% active | AID 1458, 2008; further: % of control where 0% means no effect; nearly all actives have a fitted effect of over 55% in size
#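 qHTS luciferase splicing reporter: luminescence rises when SMN2 exon 7 is included in transfected HEK293 cells. Compound exposure lasted 30-36 h at 37C, with 4.5 mM final sodium butyrate as control, followed by a ONE-Glo read.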
# Luc counter: Counterscreen for Luciferase (Kinase-Glo TM) Inhibition; Luciferin 4-monooxygenase (Photuris pensylvanica), Q27757; Kinase-Glo luciferase, ATP luminescence, 8 min; Potency, µM (highest dose often 38.3 µM), without a hit: top-dose activity change, negative = inhibition, usual class: inhibitors; 200,000 tested, 0.28% active; AID 1379, 2008; further: on the % scale 0 is the no-effect control and ±100 the full control effect; nearly all actives have a fitted effect of over 60% in size
#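 Compounds were added to a substrate mix at pH 7.2 (50 mM imidazole, 10 uM ATP, within the enzyme's linear range), followed by Kinase-Glo detection reagent; luminescence was measured after 8 minutes at ambient temperature.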
# NPC1 prom act: qHTS Assay for NPC1 Promoter Activators. AID 485313, 2010. Potency, µM (titrated, usually from 9.22 µM), inactives show at the top dose activation, actives largely listed as activators. 320,000 tested, 2.4% active. Huh7 NPC1 promoter luciferase reporter, 24 h; further: % of control where 0% means no effect; nearly all actives have a fitted effect of over 60% in size
#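 Quantitative HTS used a cell-based reporter: Huh7 cells stably bearing the NPC1 promoter upstream of luciferase were treated with compounds for 24 h, and promoter activation was read as luminescence.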
# Rab9 promoter act: qHTS Assay for Rab9 Promoter Activators. Huh7 Rab9 promoter-luciferase reporter, luminescence, 24 h. Potency, µM (doses to about 9.22 µM), inactives show at the top dose activation, negative = inhibition, usual class: activators. 320,000 tested, 2.8% active; further: % of control where 0% means no effect; nearly all actives have a fitted effect of over 60% in size
#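 Luciferase signal after 10 min detection reagent at ambient indicates Rab9 promoter upregulation; stably transfected Huh7 cells were treated 24 h with compound in DMSO at 37 °C, 5% CO2.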
# FLuc counter: qHTS profiling assay for firefly luciferase inhibitor/activator using purifed enzyme and Km concentrations of substrates (counterscreen for miR-21 project); Potency, µM (highest dose often 57.5 µM), for the others: top-dose activity change, negative = inhibition, usual class: inhibitors; Luciferin 4-monooxygenase (Photinus pyralis), P08659; purified FLuc, Km substrates, luminescence inhibition; 360,000 tested, 6.9% active;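 further: plate controls were vehicle for no effect and reference inhibitor for full effect; nearly all actives have a fitted effect of over 55% in size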
# Target sequence (P08659 whole entry, looked up): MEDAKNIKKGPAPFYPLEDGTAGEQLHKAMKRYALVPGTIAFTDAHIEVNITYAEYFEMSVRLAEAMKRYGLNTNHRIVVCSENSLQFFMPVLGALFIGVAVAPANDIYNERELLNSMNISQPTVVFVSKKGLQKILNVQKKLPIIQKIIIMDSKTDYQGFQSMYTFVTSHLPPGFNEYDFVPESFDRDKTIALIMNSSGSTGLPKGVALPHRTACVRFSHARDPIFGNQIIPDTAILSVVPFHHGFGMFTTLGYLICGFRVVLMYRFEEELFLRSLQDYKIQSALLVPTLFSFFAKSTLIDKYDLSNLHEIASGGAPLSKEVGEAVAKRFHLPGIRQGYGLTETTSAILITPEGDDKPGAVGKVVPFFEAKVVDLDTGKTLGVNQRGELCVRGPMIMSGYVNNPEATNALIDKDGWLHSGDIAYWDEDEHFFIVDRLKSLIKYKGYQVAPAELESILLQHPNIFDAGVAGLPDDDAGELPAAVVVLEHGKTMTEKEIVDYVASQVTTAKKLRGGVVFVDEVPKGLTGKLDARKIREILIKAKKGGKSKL
#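 Purified P. pyralis luciferase (10nM final) with 10uM D-luciferin and 10uM ATP (Km levels) in 50mM Tris acetate pH 7.5, 10mM Mg acetate, 0.01% Tween-20, 0.05% BSA; qHTS 6-point titration, ~60 µM downward; luminescence read.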
# An asterisk follows results filed as active; u = inconclusive; x = no result shown; [ ] = remark or other dose. Sampled rows, rich in hits. Any-hit rate of the full collection: about 7.3%. The call rests on the fitted dose curve; in most records, active means well fitted curve in the direction sought with a large enough effect; inconclusive means small, poorly fitted or top-dose-only effect, or another doubt; inactive means no such curve, though single readings can be large; an effect the other way counts as inactive or inconclusive. Potency means the concentration at half of the fitted maximal effect.
SMILES,SMN2 splice up,Luc counter,NPC1 prom act,Rab9 promoter act,FLuc counter
CC(=O)c1c(C)[nH]c(C(=O)Nc2ccc(Cl)cc2F)c1C,x,x,1.8µM*,2.8µM*,9.5µM*
CCOc1cc(/C=N/Nc2cccc(C(=O)O)c2)ccc1OCC(=O)N1CCCCC1,11µM*,7%,4µM*,4.5µM*,21µM*
O=C(NC(=S)Nc1ccc2c(c1)OCCO2)c1ccc(F)cc1Cl,13µM*,-1%,25%,27%,13µM*
O=C(O)c1ccc(N/N=C/c2ccncc2)cc1,x,x,u,u,8.5µM*
Cc1n[nH]c(=S)n1/N=C/c1ccc(OCc2ccc(Cl)cc2)cc1,-6%,-7%,15%,13%,19µM*
O=C(NCc1ccc2c(c1)OCO2)c1nn2cccnc2c1Cl,-1%,-2%,x,x,4%
C=CCc1cccc2cc(C(=O)O)c(=O)oc12,-10%,-4%,-1%,1%,2%
O=C(Nc1ccc(NC(=O)c2cccs2)cc1)c1ccc(Br)o1,3%,-7%,9%,28%,0%
Cc1ccc2nc(-c3cccc(N)c3)oc2c1,u,-26%,0.89µM*,3.5µM*,0.21µM*
CC(C)CN1C(=O)c2ccc(NC(=O)C3CC3)cc2C1=O,x,x,21%,11%,2%
O=C(O)c1ccc(N/N=C/c2ccc3nccnc3c2)cc1,x,x,-32%,-38%,0.38µM*
COc1ccc2c(c1OC)C(=O)OC2Nc1nc(-c2cc3cc(Br)ccc3oc2=O)cs1 (configuration not stated),x,x,2µM*,1.4µM*,21µM*
CN(C)c1ccc(-n2cc3c(=O)n(C)c(=O)n(C)c3c2)cc1,-8%,-4%,u,u,17µM*
O=C(NCCn1cc(SCc2ccc(Cl)cc2)c2ccccc21)c1cccs1,-36%,x,x,x,-2%
CCc1nn2c(=O)c(S(=O)(=O)Nc3ccc(OC)c(Cl)c3)c(C)nc2s1,-11%,x,x,x,-9%
CCOc1nc(-c2ccc(C)cc2)ccc1-c1noc(-c2ccccc2F)n1,8%,x,x,x,-1%
COc1cccc(-c2nc3ccc(C(=O)NC(C)Cc4cccnc4)cc3o2)c1 (configuration not stated),x,x,2.2µM*,2.8µM*,9.5µM*
CN(CCO)c1nc(N)c2c(N)nc3c(c2c1C#N)CC(=O)N3C1CCCC1,-29%,-2%,-8%,-3%,-18%
Cc1cccc(C)c1OCC(=O)Nc1ccc2c(c1)OCCO2,x,x,13%,17%,u
Nc1ccc(-c2nc3ncccc3o2)c(Cl)c1,13µM*,1%,2µM*,3.2µM*,4.8µM*
Cc1ccc(NC(=O)c2cnn3c(C(F)F)cc(-c4ccccc4)nc23)c(C)c1,3%,x,x,x,2%
CCCc1ccc(C(=O)Cn2nc(C(=O)O)c3ccccc3c2=O)cc1,-4%,1%,-1%,0%,u
COc1ccc(NC(=O)c2cc(-c3ccccc3)oc2C)cc1,-5%,-5%,0%,1%,u
O=C(Nc1ccc([N+](=O)[O-])cn1)c1ccc2c(c1)OCO2,u,-7%,u,1.6µM*,-6%
O=C(Nc1nccc(-c2cccs2)n1)c1ccccc1Cl,-2%,-2%,6%,18%,-17%
SMILES,SMN2 splice up,Luc counter,NPC1 prom act,Rab9 promoter act,FLuc counter
CCc1ccc2nc(/N=C(\N)NC(=O)c3ccccc3)nc(C)c2c1,x,x,23%,u,6µM*
CCOc1cccc(-c2nc3ccccc3c(=O)o2)c1,u,x,x,x,5.4µM*
O=C(NC1=NCCS1)c1ccccc1,x,x,21%,23%,-18%
Cc1ccc2nc(NC(=O)CN3CCN(c4ccccn4)CC3)sc2c1,x,x,1%,-2%,-9%
COc1ccc(C(=O)NC2CCN(CC(=O)NC3CCCCC3)CC2)cc1,x,x,-2%,-4%,4%
COc1ccc2nc(C)cc(Nc3ccc(N4CCN(C)CC4)cc3)c2c1,x,x,-19%,-25%,-1%
CCOC(=O)/C(C#N)=C/c1ccc(-c2ccsc2C(=O)OC)o1,6%,-9%,u,2.5µM*,-18%
C/C(=N\Nc1ccc(Cl)cc1)c1ccccn1,14µM*,-2%,11%,u,11µM*
O=C(Nc1nc2c(F)cc(F)cc2s1)c1ccco1,x,x,0.71µM*,0.45µM*,4.8µM*
Cc1cc(C(=O)CSc2nnc(C3CC3)n2C2CC2)c(C)n1C(C)C,x,x,6%,5%,12µM*
O=C(NC1=NCCS1)c1cc(Cl)ccc1Cl,x,x,-5%,3%,-8%
CCOC(=O)c1c(C)[nH]c(C(=O)CSc2nc3ccccc3o2)c1C,0.32µM*,-3%,-5%,-2%,9%
CCOc1ccc(C=Nc2cccc3ncccc23)cc1,-2%,-1%,-1%,2%,21µM*
COc1cc(/C=C(\C#N)c2nc3ccccc3[nH]2)cc(OC)c1O,8%,0%,1%,19%,12µM*
Cc1cc2ccccc2n1CCNC(=O)c1ccc(Br)cc1,-58%,x,x,x,u
CCC1(c2ccc(F)cc2)NC(=O)N(CC(=O)Nc2ccccc2C)C1=O (configuration not stated),x,x,0%,0%,2%
CC(Cc1ccccc1)NC(=O)c1cc2ccccc2o1 (configuration not stated),x,x,3.2µM*,2.5µM*,u
Cc1ccc(CSc2nc3ccncc3n2CC(=O)Nc2cc(C)cc(C)c2)cc1,u,-1%,28%,u,1.5µM*
CN1N=C2c3ccccc3CCCC2C1c1ccc(F)cc1 (configuration not stated),x,x,17%,26%,12µM*
Cc1cc(C(=O)Nc2ccccc2)c(C)o1,-16%,-5%,-3%,-2%,u
O=S(=O)(c1ccccc1)N1CCC2(CCCN(c3ccncc3)C2)CC1,-36%,1%,x,x,x
O=C(NCc1ccc(F)cc1)c1cc2ccccc2o1,x,x,5%,9%,-12%
CCCOc1cccc(-c2nnc(NC(=O)c3ccco3)s2)c1,x,x,-6%,20%,27µM*
COc1ccccc1N1CCN(C(=O)c2ccc(-c3nc4ccccc4s3)o2)CC1,x,x,-3%,24%,13µM*
